Results published in the supplement of paper PMC10849652.
Of roughly 7,900 targets only a part is listed; those with a hit were picked by preference. About 0.6% of all pairs of compound and target were hits. A number with no mark means an inactive call.

What was measured:
Test in all cases: log2 fold change, soluble protein after heating vs DMSO (PISA); higher = thermal stabilisation; K562 cells, 10 uM, 30 min; active = over 0.2 and 3.5 SD of the protein, either way, in both replicates (recomputed)
[1] = compound: NC(=O)Nc1cc(-c2cccc(F)c2)sc1C(=O)N[C@H]1CCCNC1
Method in brief: (§1)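 K562 cells at 2×10^6 cells/mL were given 10 μM compound for 30 min. Aliquots then went through 3 min of heating across 48°C-58°C, were pooled, and were extracted in PBS with 0.5% NP-40 at 4°C, and the supernatant after 21,000xg for 90 min was quantified by TMTpro 16plex LC-MS/MS with channel sums equalised. Thermal stability relative to control samples, from duplicates, is given as log2 fold change.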

[2] = compound: NC(=O)c1cnc(N[C@@H]2CCCC[C@@H]2N)nc1Nc1cccc(-n2nccn2)c1
Method in brief: as §1

[3] = compound: NC1(c2ccc(-c3nc4ccn5c(=O)[nH]nc5c4cc3-c3ccccc3)cc2)CCC1
Method in brief: as §1

[4] = compound: NCC(=O)Nc1ccc(-n2nc(C(F)(F)F)cc2-c2ccc3c(ccc4ccccc43)c2)cc1
Method in brief: as §1

[5] = compound: Nc1ccccc1NC(=O)c1ccc(CNC(=O)OCc2cccnc2)cc1 [entinostat]
Method in brief: as §1

[6] = compound: O=C(CCCCCCC(=O)Nc1ccccc1)NO [vorinostat]
Method in brief: as §1

[7] = compound: O=C(CCCCCCNC(=O)c1cnc(N(c2ccccc2)c2ccccc2Cl)nc1)NO [citarinostat]
Method in brief: as §1

[8] = compound: O=C(O)c1ccc2c(c1)nc(Nc1cccc(Cl)c1)c1ccncc12 [silmitasertib]
Method in brief: as §1

[9] = compound: O=C1NC(=O)C(c2cnc3ccccn23)=C1c1cn2c3c(cc(F)cc13)CN(C(=O)N1CCCCC1)CC2
Method in brief: as §1

[10] = compound: c1cc(OCCN2CCCCC2)cc(-c2n[nH]c3ccc(-c4nnc[nH]4)cc23)c1
Method in brief: as §1

Sequence of UniProt Q9NVA4 (Q9NVA4 whole entry, looked up): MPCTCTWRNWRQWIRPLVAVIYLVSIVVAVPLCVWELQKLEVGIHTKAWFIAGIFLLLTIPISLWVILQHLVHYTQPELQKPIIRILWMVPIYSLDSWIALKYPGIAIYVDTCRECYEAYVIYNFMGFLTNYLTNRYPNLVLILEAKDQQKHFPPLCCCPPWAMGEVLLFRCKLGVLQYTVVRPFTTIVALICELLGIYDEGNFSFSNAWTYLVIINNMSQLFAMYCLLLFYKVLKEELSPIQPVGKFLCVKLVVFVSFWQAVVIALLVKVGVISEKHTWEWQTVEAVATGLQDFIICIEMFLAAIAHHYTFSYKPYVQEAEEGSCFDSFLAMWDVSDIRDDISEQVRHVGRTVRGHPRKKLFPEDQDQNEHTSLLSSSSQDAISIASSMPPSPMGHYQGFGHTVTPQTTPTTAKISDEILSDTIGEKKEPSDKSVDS
Sequence of UniProt O60784 (O60784 whole entry, looked up): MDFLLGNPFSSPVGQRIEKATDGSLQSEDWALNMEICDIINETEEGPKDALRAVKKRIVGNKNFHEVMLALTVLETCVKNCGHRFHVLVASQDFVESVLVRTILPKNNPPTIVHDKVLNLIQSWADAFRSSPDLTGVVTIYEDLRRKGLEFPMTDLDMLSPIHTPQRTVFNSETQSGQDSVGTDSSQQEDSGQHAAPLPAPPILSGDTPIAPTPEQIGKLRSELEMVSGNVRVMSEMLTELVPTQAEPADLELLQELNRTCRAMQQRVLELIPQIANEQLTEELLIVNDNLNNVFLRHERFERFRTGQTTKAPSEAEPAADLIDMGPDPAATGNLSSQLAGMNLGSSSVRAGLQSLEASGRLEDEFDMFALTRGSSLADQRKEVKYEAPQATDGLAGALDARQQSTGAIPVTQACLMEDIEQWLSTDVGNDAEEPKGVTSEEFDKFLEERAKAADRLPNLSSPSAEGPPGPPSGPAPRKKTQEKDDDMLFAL
Sequence of UniProt Q13263 (Q13263 whole entry, looked up): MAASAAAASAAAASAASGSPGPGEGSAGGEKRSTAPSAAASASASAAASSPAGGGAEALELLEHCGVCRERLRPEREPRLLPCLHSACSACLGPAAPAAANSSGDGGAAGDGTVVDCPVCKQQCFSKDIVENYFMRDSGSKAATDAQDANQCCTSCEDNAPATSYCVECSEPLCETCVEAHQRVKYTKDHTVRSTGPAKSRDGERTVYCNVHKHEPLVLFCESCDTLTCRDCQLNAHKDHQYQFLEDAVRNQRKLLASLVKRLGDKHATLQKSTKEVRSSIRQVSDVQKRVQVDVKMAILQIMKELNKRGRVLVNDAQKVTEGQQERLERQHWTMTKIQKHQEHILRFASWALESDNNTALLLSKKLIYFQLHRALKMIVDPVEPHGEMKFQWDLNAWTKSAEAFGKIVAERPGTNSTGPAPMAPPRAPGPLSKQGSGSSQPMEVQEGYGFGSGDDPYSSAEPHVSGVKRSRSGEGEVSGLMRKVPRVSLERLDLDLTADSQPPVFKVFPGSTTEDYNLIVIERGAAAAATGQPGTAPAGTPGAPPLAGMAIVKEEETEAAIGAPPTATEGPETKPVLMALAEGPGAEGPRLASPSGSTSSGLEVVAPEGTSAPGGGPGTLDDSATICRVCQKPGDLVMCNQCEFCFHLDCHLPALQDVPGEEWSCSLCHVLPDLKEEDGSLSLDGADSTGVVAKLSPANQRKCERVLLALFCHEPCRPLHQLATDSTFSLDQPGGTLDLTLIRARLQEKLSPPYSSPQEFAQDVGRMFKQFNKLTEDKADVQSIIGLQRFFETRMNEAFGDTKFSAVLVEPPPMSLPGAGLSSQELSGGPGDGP
Sequence of UniProt Q15388 (Q15388 whole entry, looked up): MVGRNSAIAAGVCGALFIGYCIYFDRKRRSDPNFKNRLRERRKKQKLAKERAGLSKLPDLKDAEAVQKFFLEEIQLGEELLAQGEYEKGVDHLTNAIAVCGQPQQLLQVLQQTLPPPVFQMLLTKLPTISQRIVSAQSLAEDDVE
Sequence of UniProt O14787 (O14787 whole entry, looked up): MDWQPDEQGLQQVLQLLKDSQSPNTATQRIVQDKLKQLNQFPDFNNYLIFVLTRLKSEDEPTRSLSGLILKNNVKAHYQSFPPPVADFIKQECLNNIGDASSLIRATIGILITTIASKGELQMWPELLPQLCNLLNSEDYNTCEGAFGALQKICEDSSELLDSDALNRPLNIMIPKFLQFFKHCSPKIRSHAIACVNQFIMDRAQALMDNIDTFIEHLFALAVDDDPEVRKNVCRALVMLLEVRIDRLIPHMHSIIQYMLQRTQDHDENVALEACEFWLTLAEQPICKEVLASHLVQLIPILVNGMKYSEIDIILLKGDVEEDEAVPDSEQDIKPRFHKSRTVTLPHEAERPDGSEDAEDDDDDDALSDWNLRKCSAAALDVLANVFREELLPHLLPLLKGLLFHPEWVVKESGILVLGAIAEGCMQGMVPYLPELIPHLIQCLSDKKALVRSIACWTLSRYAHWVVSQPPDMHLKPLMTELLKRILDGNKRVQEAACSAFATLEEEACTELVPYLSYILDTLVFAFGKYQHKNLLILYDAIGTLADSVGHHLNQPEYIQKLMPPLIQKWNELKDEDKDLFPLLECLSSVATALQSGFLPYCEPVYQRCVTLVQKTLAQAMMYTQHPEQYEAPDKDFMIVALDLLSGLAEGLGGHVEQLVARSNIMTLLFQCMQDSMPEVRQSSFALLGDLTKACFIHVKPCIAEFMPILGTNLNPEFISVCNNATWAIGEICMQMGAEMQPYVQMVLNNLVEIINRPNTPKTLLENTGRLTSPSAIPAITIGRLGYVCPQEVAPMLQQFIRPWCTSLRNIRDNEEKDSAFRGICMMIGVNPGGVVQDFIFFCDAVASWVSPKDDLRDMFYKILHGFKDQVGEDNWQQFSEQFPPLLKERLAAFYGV
Sequence of UniProt Q7Z3J2 (Q7Z3J2 whole entry, looked up): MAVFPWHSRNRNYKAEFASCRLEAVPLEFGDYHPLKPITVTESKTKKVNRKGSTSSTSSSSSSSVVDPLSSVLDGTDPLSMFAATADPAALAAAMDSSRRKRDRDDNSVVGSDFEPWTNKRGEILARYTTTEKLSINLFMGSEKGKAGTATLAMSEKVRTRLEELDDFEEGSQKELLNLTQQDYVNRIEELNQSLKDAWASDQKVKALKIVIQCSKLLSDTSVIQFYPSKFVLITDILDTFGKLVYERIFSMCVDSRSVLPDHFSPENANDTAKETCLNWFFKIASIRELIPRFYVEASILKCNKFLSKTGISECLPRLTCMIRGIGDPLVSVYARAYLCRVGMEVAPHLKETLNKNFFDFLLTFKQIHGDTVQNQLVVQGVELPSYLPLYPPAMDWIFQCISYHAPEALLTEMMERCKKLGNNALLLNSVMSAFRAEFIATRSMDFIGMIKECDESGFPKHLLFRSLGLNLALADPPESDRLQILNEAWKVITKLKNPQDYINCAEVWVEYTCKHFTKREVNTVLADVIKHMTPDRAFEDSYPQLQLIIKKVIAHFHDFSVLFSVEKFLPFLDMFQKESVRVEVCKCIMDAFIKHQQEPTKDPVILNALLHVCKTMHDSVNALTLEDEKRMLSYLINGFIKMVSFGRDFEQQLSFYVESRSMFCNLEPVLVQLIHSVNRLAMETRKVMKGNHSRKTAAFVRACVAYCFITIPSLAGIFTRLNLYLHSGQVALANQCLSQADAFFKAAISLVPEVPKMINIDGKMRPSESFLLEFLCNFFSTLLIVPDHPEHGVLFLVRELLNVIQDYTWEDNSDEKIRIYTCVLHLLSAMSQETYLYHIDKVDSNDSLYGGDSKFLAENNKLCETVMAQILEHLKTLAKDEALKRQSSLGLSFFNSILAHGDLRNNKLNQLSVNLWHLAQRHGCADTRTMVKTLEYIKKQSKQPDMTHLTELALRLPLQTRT
Sequence of UniProt Q9NQH7 (Q9NQH7 whole entry, looked up): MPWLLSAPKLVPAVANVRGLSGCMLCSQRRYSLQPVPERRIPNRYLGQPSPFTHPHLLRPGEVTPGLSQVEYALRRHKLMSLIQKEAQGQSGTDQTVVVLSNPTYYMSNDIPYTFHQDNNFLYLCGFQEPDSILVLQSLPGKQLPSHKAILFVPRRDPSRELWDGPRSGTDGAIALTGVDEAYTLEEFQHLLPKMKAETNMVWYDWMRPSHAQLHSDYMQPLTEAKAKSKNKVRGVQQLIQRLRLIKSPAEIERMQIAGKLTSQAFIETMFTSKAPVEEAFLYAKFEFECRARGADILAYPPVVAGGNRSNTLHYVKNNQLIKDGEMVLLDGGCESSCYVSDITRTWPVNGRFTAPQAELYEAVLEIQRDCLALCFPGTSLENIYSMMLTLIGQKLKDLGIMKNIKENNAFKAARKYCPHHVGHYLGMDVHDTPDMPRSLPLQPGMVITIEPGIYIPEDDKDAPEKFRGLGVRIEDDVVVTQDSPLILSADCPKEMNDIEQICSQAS
Sequence of UniProt Q6NUQ4 (Q6NUQ4 whole entry, looked up): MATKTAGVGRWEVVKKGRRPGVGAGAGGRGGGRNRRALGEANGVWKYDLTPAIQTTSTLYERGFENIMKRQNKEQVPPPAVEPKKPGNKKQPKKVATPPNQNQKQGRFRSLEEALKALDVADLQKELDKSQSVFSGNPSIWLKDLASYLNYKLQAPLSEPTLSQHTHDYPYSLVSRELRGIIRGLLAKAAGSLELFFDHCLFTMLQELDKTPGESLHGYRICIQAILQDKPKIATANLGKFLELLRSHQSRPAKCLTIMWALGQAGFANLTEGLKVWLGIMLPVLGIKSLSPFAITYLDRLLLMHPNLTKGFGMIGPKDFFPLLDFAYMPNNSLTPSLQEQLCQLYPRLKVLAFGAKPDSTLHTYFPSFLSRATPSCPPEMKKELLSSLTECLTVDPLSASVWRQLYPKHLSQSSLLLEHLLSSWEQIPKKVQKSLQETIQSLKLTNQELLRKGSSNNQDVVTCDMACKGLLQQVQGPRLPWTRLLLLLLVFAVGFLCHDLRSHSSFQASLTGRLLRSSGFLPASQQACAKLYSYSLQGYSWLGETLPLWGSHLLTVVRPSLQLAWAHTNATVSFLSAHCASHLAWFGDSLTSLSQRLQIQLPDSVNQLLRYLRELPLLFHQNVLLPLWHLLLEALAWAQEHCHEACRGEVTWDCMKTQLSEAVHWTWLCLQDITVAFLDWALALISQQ

Target	log2 fold change [1]	log2 fold change [2]	log2 fold change [3]	log2 fold change [4]	log2 fold change [5]	log2 fold change [6]	log2 fold change [7]	log2 fold change [8]	log2 fold change [9]	log2 fold change [10]
TNPO2 (UniProt O14787)	0.015	-0.174	-0.268	-0.054	0.064	-0.008	0.047	0.059	-0.04	-0.124
TMEM189-UBE2V1 (UniProt I3L0A0)	0.06	-0.018	-0.063	-0.018	-0.097	0.005	0.046	-0.058	0.009	-0.016
VPS35L (UniProt Q7Z3J2)	-0.038	0.004	-0.137	-0.012	0.006	-0.039	0.08	0.111	-0.006	-0.062
XPNPEP1 isoform 3 (UniProt Q9NQW7)	-0.04	-0.052	-0.126	-0.07	0.015	0.399 (active)	0.062	-0.037	-0.02	0.025
TXNL1 (UniProt O43396)	-0.048	-0.013	-0.084	-0.015	0.028	0.018	0.087	0.074	-0.004	-0.03
WARS2 (UniProt Q9UGM6)	-0.082	-0.019	-0.101	-0.08	0.076	0.037	0.095	0.07	0.01	-0.023
UGDH (UniProt O60701)	-0.062	-0.124	-0.033	-0.095	0.064	-0.027	0.145	-0.102	-0.31 (active)	0
TRIM4 (UniProt Q9C037)	-0.04	0.007	0.082	-0.294	0.03	-0.03	-0.006	0.042	-0.051	-0.049
WASHC2A (UniProt Q641Q2)	-0.013	-0.012	-0.159	0.021	-0.038	0.024	-0.035	0.072	0.016	-0.056
TRAPPC8 (UniProt Q9Y2L5)	-0.039	-0.082	-0.168	-0.028	0.042	0.053	0.051	0.07	-0.016	-0.205
TOMM20 (UniProt Q15388)	0.008	-0.034	-0.023	-0.131	0.01	0.031	-0.088	-0.006	-0.088	-0.01
TP53BP1 isoform 2 (UniProt Q12888)	0.014	-0.056	-0.072	-0.008	0.018	0.031	0.074	0.117	-0.035	-0.029
TSEN2 (UniProt Q8NCE0)	0.212	-0.008	-0.126	-0.024	0.052	-0.003	0.005	0.197	-0.015	0.008
TTI1 (UniProt O43156)	-0.079	-0.093	-0.181	-0.022	0	0.142	0.028	0.062	0.057	-0.099
VWA8 (UniProt A3KMH1)	-0.017	-0.024	-0.135	-0.016	0.008	0.096	0.048	-0.046	-0.071	-0.039
VPS41 (UniProt P49754)	-0.006	-0.163	-0.267 (active)	-0.163	0.083	0.072	0.082	-0.006	-0.046	-0.056
TMEM184C (UniProt Q9NVA4)	-0.185	0.069	-0.401 (active)	-0.07	-0.218	0.08	-0.065	-0.004	-0.055	0.022
USP25 isoform 3 (UniProt Q9UHP3)	-0.038	-0.027	-0.071	-0.067	0.001	-0.019	-0.021	0.051	-0.03	0.011
XPNPEP3 (UniProt Q9NQH7)	0.034	-0.007	-0.074	0	-0.024	-0.002	-0.007	-0.004	-0.02	-0.022
WDHD1 (UniProt O75717)	-0.037	-0.054	-0.156	-0.106	0.09	0.119	0.176	0.025	-0.107	-0.001
VPS13B (UniProt Q7Z7G8)	-0.064	-0.033	-0.069	-0.039	-0.033	0.041	0.018	0.038	-0.043	-0.03
TMTC3 (UniProt Q6ZXV5)	-0.028	-0.113	-0.135	-0.097	-0.046	0.025	0.005	0.025	-0.037	-0.089
TRMT61A (UniProt Q96FX7)	0.027	0.017	0.17	0.101	-0.029	0.03	0.005	0.099	0.293	-0.146
UBE3D (UniProt Q7Z6J8)	-0.019	0.012	-0.004	0.027	0.074	0.056	0.012	0.067	-0.032	-0.164
TOM1 isoform 2 (UniProt O60784)	-0.002	-0.104	-0.066	-0.082	-0.045	-0.119	0.056	-0.019	-0.026	-0.081
TMEM214 (UniProt Q6NUQ4)	-0.01	0.049	-0.003	0.022	0.003	0.047	-0.01	0.006	0.02	-0.022
UFM1 isoform 2 (UniProt P61960)	-0.031	-0.114	-0.087	-0.057	-0.012	-0.057	-0.044	-0.025	-0.007	-0.218
TRABD (UniProt Q9H4I3)	0.008	-0.006	0.1	0.157	-0.022	0.009	-0.014	0.188	0.055	-0.026
TRIM28 (UniProt Q13263)	-0.006	-0.008	-0.038	-0.007	0.038	0.032	0.036	0.036	-0.048	-0.009
